These results are taken from PubChem BioAssay AID687036 (The Scripps Research Institute Molecular Screening Center, 2013).

In all, about 3,300 compounds went through this assay and about 1,400 (42%) were called active. So high a share suggests a set chosen from earlier hits. The list is a sample of the results. Values without a mark were called inactive.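 The calls were made as follows: active = mean inhibition across replicates above the hit cutoff derived for the earlier primary screen (cut at about 22% in these data); inactive = the rest.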

In the assay the target is Protein arginine N-methyltransferase 1 (Homo sapiens) (UniProt Q99873). Description: human PRMT1 activity-probe blockers, retest – biochemical, fluorescence polarization, triplicate, confirmation (AID 687036). As to conditions: recombinant His-PRMT1, activity-based probe fluorescence polarization; at 2.79 µM; hits give high values.
Protein arginine N-methyltransferase 1 (Homo sapiens), sequence (Q99873 whole entry, looked up): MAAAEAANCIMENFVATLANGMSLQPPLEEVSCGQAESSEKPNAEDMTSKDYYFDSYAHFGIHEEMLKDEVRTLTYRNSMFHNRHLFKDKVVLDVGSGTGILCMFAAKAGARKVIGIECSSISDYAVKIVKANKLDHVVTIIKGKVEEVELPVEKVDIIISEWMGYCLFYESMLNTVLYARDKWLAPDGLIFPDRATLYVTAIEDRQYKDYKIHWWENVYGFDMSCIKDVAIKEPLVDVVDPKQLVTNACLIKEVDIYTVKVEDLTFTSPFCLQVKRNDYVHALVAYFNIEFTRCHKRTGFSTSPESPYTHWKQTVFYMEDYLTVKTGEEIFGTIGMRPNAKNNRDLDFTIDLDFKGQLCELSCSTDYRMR
What is called inhibition is the change of the read-out against control, counted positive when it falls. For the molecule `COc1cc(NC(=S)N2CCCC(C)C2)c(OC)cc1Cl` (stereo not given), the inhibition is 44.5% (active).
The result for `O=C(O)CCn1c(O)c(C=C2N=c3ccccc3=N2)sc1=S` reads -5.43%; that for `O=C(O)/C=C/C(=O)NNc1ccc([N+](=O)[O-])cc1`, 12.7%; that for `CCOC(=O)N1CCN(C(c2cccnc2)c2ccc3cccnc3c2O)CC1` (stereo not given), 82.2% (active).
The result for `COc1ccccc1-n1c(-c2cc(-c3ccco3)[nH]n2)n[nH]c1=S` reads 2.25%.
As for `c1ccc(C(=NNc2nc3ccccc3s2)c2ccccn2)cc1`, the inhibition is 22.1% (active).
The result for `CC(=O)NC1=NC(=O)CS1` reads 15.3%.
Consider `CC(=O)Nc1cc(-c2ccccc2N(C)C)cn2c(-c3ccc(F)c(Cl)c3)cnc12`, for which the inhibition is 1.55%.
Consider `O=C1C=CC(=O)N1c1ccc(N2CCCCC2)cc1`, for which the inhibition was 82.8% (active).
As for `N#CC1(Nc2ccc3c4c(cccc24)CC3)CCCCC1`, the figure is 10.2%; as for `S=c1[nH]nc2c3c4c(sc3ncn12)CCCC4`, 17.1%; as for `COC(=O)c1ccc(NCc2cc(O)ccc2O)cc1`, 22.6% (active).
The result for `O=C(CC1N=C2c3ccccc3N=C(SCc3ccccc3Cl)N2C1=O)NCc1ccco1` (stereo not given) reads 5.28%; that for `CCc1ccc(-n2c(=S)sc3c(=O)n(-c4ccccc4OC)c(=S)[nH]c32)cc1`, 14.1%; that for `Clc1cccc(-c2nc3nc4ccccc4nc3n2Cc2ccco2)c1`, 19.7%.
The result for `O=C(Nc1cccc(F)c1)c1cc(-c2ccco2)nc2ccccc12` reads 3.51%.
With `O=C(Nc1nc(-c2ccco2)c(-c2ccco2)s1)c1ccco1`, the inhibition is 30.4% (active).
`COCCNC(=S)Nc1cc(S(=O)(=O)N2CCOCC2)ccc1N1CCCCC1`: the inhibition was 4.34%.
Turning to `Cc1ccc(/C=C/C(=O)Nc2ccc([N+](=O)[O-])c(NC(=O)/C=C/c3ccc(C)o3)c2)o1`, the inhibition is 60.6% (active).
As for `COC(=O)/C=C\C(=O)Nc1cccc([N+](=O)[O-])c1`, the figure is 87.6% (active); as for `COc1cc(C2CC(=O)N3CN(Cc4ccccc4)CSC3=C2C#N)ccc1OCc1ccccc1` (stereo not given), 12.4%.
Consider `C=CCn1c(=S)[nH]c2scc(-c3ccco3)c2c1=O`, for which the inhibition was 56.8% (active).
The result for `Cc1cc(C)c(S(=O)(=O)NN=C2c3ccccc3[C@H]3Cc4csc[n+]4[C@@H]23)c(C)c1` reads 13.2%.
Turning to `CC1=C(C)CC2C(=O)N(c3cccc4ccccc34)C(=O)C2C1` (stereo not given), the inhibition is 54.1% (active).
The result for `CN(C)C(=O)N=NC(=O)N(C)C` reads 15.4%; that for `O=C(O)c1ccccc1CSc1nc2ccccc2s1`, 33.2% (active).
In the case of `CN(CCOc1ccccc1)C(=O)c1cc(-c2ccco2)nc2ccccc12`, the inhibition is 10.7%.
`Cc1ccc(N2C(=O)CC(Sc3ncn[nH]3)C2=O)cc1` (stereo not given): the inhibition was 24.3% (active).
As for `NC(=O)c1c(Nc2nc3c(F)cccc3s2)sc2c1CCCC2`, the figure is -3.26%.
The result for `N#Cc1ccccc1S(=O)(=O)N1CCN(Cc2c(O)ccc3ccccc23)CC1` reads 33.1% (active).
The result for `COc1ccc(N2C(=O)CC(N3CCC(C(N)=O)CC3)C2=O)cc1` (stereo not given) reads 9.59%.
For `O=C(CSc1cccc[n+]1[O-])c1ccc(-c2ccccc2)cc1`, the inhibition was 25.6% (active).
With `Oc1ccc2ccc3cccc[n+]3c2c1`, the inhibition is 155% (active).
For the molecule `Clc1ccccc1CSc1nnc(-c2ccco2)c(-c2ccco2)n1`, the inhibition was 65.4% (active).
Consider `Cc1ccccc1-n1c(SCC(=O)Nc2cccc3ccccc23)nc(O)cc1=O`, for which the inhibition was 2.26%.
Regarding `FC(F)(F)c1nc2ccccc2nc1N/N=C/c1ccc(Cl)cc1`, the inhibition is -0.64%.
As to `Cc1cc(C(=O)NN=C/C=C/c2ccco2)n[nH]1`, the inhibition was 0.98%.
The result for `N#Cc1c(N2CCCCC2)nc(N)c2c(N)nc(SCC(=O)O)cc12` reads 56.5% (active); that for `CO/N=C(\C(=O)N[C@@H]1C(=O)N2C(C(=O)O)=C(COC(C)=O)CS[C@H]12)c1csc(N)n1` (stereo in doubt), 11.4%.
With `CCOC(=O)c1ccc(N2C(=O)CC(N3CCC(C(=O)OCC)CC3)C2=O)cc1` (stereo not given), the inhibition was 1.87%.
The result for `COc1cccc(NC(=O)CSc2nccn(-c3ccc4c(c3)OCCO4)c2=O)c1` reads 26.1% (active); that for `Cc1ccc(-n2nc(-c3ccco3)cc2C(=O)NCc2cccnc2)cc1`, 19.5%.
Turning to `COc1ccccc1-n1c(SCC(=O)Nc2ccc(Cl)cc2)nc(O)c(Cc2ccccc2)c1=O`, the inhibition is 18.7%.
The result for `Cc1ccc(OS(=O)(=O)c2ccc(-c3csc(C)n3)s2)c(C)c1` reads 8.35%; that for `COc1ccc(NC(=O)CSc2nc(SC)ns2)c(OC)c1`, 30.5% (active).
The result for `CC(=O)Nc1ccc(C(=O)Nc2nc(-c3cc(C)n(Cc4ccccc4)c3C)cs2)cc1` reads 5.86%; that for `Cc1cc(C)cc(C(=O)NC2C(=O)N3C(C(=O)O)=C(CSc4nnc(C)s4)CSC23)c1` (stereo not given), 15.9%; that for `O=C(NC(Cc1c[nH]c2ccccc12)C(=O)O)/C(=C/c1ccco1)NC(=O)c1ccccc1` (stereo not given), 9.09%.
In the case of `O=C(c1ccc[nH]c1=S)N1CCN(S(=O)(=O)c2ccc(Br)cc2Cl)CC1`, the inhibition was 11.5%.
As for `O=C(CN1CCN(c2ccc(O)cc2)CC1)NC1CCCc2ccccc21` (stereo not given), the figure is -0.09%.
As for `O=S(=O)(O)c1cc2onnc2c2ccccc12`, the figure is 53.5% (active).
As for `CC1CCN(C(=S)c2ccc(-c3ccc(Cl)cc3Cl)o2)CC1`, the figure is 4.49%.
Take `Cc1cccc(NC(=O)c2sc3nc(N4CCOCC4)c4c(c3c2N)CCCC4)c1`: the inhibition is 10.1%.
As for `COc1cc(C(=S)NC2CCCCC2)ccc1O`, the figure is 5.36%; as for `COc1ccc(C2CC(c3cccs3)=Nc3ccccc3S2)cc1OC` (stereo not given), 48.6% (active); as for `CCc1n[nH]c(=S)n1/N=C/c1c[nH]c2ccc(Br)cc12`, 18%.
As for `Cn1sc(=O)c2cc(S(=O)(=O)NC3CC3)ccc21`, the figure is 32% (active).
The result for `COc1ccnc(NC(=S)N2CCN(c3ncc(C(F)(F)F)cc3Cl)CC2)c1` reads 4.89%; that for `COc1cccc(NC(=O)COC(=O)/C=C/c2ccco2)c1`, 10.2%; that for `Cc1nc2ccc(S(=O)(=O)NCC(=O)O)cc2s1`, 22.9% (active).
As for `Brc1ccccc1C1Nc2cccc3cccc(c23)N1`, the inhibition was 29.4% (active).
Turning to `COc1cc(C(=S)NCc2ccccc2)cc(Br)c1O`, the inhibition is 19.8%.
The result for `C=CS(=O)c1sc(Cl)c(N2CCOCC2)c1[N+](=O)[O-]` (stereo not given) reads 87.1% (active); that for `COc1ccc(C(=O)COC(=O)COc2ccc(C)c(C)c2)cc1`, 3.72%.
With `COC(=O)C[n+]1cccc2ccccc21`, the inhibition is 32.6% (active).
As for `c1ccc(Cc2c(-c3ccco3)nc3c4ccccc4ccn23)cc1`, the inhibition was 9.04%.
As for `CCOC(=O)Cc1csc(NC(=O)CSc2nc(C)cc(=O)[nH]2)n1`, the figure is 61.6% (active); as for `COc1ccc(N/N=C2/CCCCC2=O)cc1`, 0.52%.
Regarding `Cc1cc(NC(=O)C(C)SCC(=O)Nc2cccc(S(=O)(=O)N3CCCCCC3)c2)no1` (stereo not given), the inhibition was -0.11%.
Consider `O=C(COC(=O)Cn1cnc2ccccc21)Nc1cccc2c1C(=O)c1ccccc1C2=O`, for which the inhibition is 4.11%.
In the case of `CC(C(=O)Nc1ccc(O)c(C(=O)O)c1)N1C(=O)/C(=C/c2cccs2)SC1=S` (stereo not given), the inhibition was 12%.
As for `CC(=NNC(=S)N1CCCCCC1)c1ccccn1`, the figure is 5.21%; as for `Cc1ccc(NC(=O)Cn2sc3ccccc3c2=O)cc1`, 82.3% (active).
As for `NS(=O)(=O)c1ccc(NC(=O)COC(=O)c2c3c(nc4ccccc24)/C(=C\c2ccc4c(c2)OCO4)CCC3)cc1`, the figure is 0.89%; as for `O=c1ccc2c(-c3ccccc3S(=O)(=O)O)c3ccc(O)c(O)c3oc-2c1O`, 66.2% (active).
For the molecule `COc1ccc(Nc2nc(-c3cccnc3)nc3ccccc23)cn1`, the inhibition is 11.2%.
As to `CC(=O)N1C(=O)/C(=C2\SC(=S)N(NC(=O)c3ccc(O)cc3)C2=O)c2ccccc21`, the inhibition was 1.92%.
As to `COc1ccc(N2C(=O)CC(Sc3n[nH]c(-c4ccc(C)cc4)n3)C2=O)cc1` (stereo not given), the inhibition is 59% (active).
The result for `Cc1sc(NC(=O)c2ccc3ncsc3c2)c(C(N)=O)c1C` reads 3.89%; that for `Cc1cc2nc3c(=O)[nH]c(=O)nc-3n(C[C@H](O)[C@H](O)[C@H](O)CO)c2cc1C`, 146% (active); that for `CSc1nc(C)cc(SC(C(C)=O)C(=O)Nc2ccccc2)n1` (stereo not given), 22.5% (active).
Turning to `S=c1ccc2ccccc2[nH]1`, the inhibition was 10.8%.
The result for `COc1ccc(N2C(=O)/C(=C\c3ccco3)N=C2SCC(N)=O)cc1Cl` reads 5.26%.
As for `Cc1cc(C)c(/C=C2\C(=O)Nc3ccccc32)[nH]1`, the figure is 77.3% (active).
For `CCOC(=O)C(Sc1ncc(C#N)c(N)n1)C(C)C` (stereo not given), the inhibition was 37% (active).
As for `COc1ccc(CCN2C(=O)CC(N3CCC(C(N)=O)CC3)C2=O)cc1OC` (stereo not given), the inhibition was 12.1%.
The result for `CC(=O)N1CC(C)c2scc(C)[n+]2-c2ccccc21` (stereo not given) reads 50.9% (active).
Regarding `O=C(NC1=CC(=O)c2ccccc2C1=O)c1ccccc1`, the inhibition was 42.6% (active).
For the molecule `COc1ccc(N=C2C=CC(=O)O2)cc1`, the inhibition is 83.2% (active).
As for `O=C(O)c1ccc(/C=C2\SC(=S)N(NC(=O)c3ccc(Br)cc3)C2=O)cc1`, the figure is 2.94%.
The result for `CCC(c1nnnn1Cc1ccco1)N(Cc1cc2cc(OC)ccc2[nH]c1=O)C1CCCCC1` (stereo not given) reads 18%; that for `Cc1ccc(-c2ccc(/C=C(\C#N)C(N)=S)o2)c([N+](=O)[O-])c1`, 3.06%.
As for `Cc1cccc(NC(=O)CSC(N)=O)c1C`, the inhibition was 96.6% (active).
As for `CC(NC(=O)CSc1nc2c(cc1C#N)CN(C)CC2)c1ccccc1` (stereo not given), the inhibition is 6.37%.
The result for `Cc1cccc2cc3c(N)c(C(=O)N4CCCc5ccccc54)sc3nc12` reads -2.12%.
